From PubChem BioAssay AID588814 (The Scripps Research Institute Molecular Screening Center, 2011)
The whole screen tested about 360,000 compounds, of which about 1,200 (0.33%) were called active. What follows is part of a selection rich in actives, with near analogues and random picks from the rest. Values without a mark were called inactive.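 The calls were made as follows: active = activation above the run's mean compound activation plus 3 SD (cut at about 16% in these data); inactive = the rest.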

What follows are compounds tested against Muscarinic acetylcholine receptor M1 (Homo sapiens) (UniProt P11229) (assay: human M1 muscarinic receptor agonists, primary screen, Fluo-8 calcium fluorescence, CHO-K1 cells, HTS (AID 588814;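 also: peak over basal fluorescence ratio within a 140 s kinetic read after compound addition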)). Conditions: CHO-K1 hM1, Fluo-8 calcium fluorescence, agonist mode; at 3 µM; stronger effect = higher value; 0% DMSO, 100% acetylcholine EC100.
Chain of Muscarinic acetylcholine receptor M1 (Homo sapiens) (P11229 whole entry, looked up): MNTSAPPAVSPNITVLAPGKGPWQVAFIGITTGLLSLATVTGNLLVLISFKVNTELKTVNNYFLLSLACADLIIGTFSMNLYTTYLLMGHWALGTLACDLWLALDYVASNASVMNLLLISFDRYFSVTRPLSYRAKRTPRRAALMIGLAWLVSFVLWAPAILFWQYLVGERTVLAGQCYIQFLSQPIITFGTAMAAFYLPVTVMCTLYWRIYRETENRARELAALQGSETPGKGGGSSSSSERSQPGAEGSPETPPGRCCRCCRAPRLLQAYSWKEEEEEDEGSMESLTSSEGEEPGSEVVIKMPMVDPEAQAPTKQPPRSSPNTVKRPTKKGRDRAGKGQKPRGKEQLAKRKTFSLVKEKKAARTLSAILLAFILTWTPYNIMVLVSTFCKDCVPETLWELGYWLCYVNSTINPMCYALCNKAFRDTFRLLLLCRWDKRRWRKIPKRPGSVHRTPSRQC

Structure (SMILES) | activation
CC(=O)Nc1cc(-c2ccccc2F)cn2c(-c3cccc(C(F)(F)F)c3)cnc12 | -3.25%
COc1ccc(NC(=O)Cn2nnc(C(=O)NCCc3ccc(OC)c(OC)c3)c2N)cc1 | -1.8%
Cc1noc(C)c1C(=O)NCC1COc2ccccc2O1 (stereo not drawn) | -2.12%
CC1Cc2ccccc2N1CC(=O)Nc1ccc(S(N)(=O)=O)cc1 (stereo not drawn) | 0.2%
O=C(c1ccccc1)c1cccn1CC(=O)N1CCN(c2ccc(F)cc2)CC1 | 0.36%
CCOC(=O)C1CCCN(Cc2nc(N)nc(Nc3ccc(C)cc3)n2)C1 (stereo not drawn) | 28.3% (active)
COc1ccc(-n2c(-c3ccc(Cl)cc3)n[nH]c2=S)c(OC)c1 | -4.14%
CC1(C)CCc2nc(SCc3ccccc3)c(C#N)cc2C1 | -1.01%
CC(C)(C)OC(=O)NC(Cc1ccccc1)C(=O)NC(CSC1CCCCO1)C(=O)NN (stereo not drawn) | -3.12%
CC(Oc1ccc2ccccc2c1)C(=O)NNC(=S)NC(=O)c1ccco1 (stereo not drawn) | 51.6% (active)
Cc1onc(-c2ccccc2)c1C(=O)N1CCN(S(=O)(=O)c2ccccc2C(F)(F)F)CC1 | -3.88%
COc1ccc(C(c2nnnn2C2CCCC2)N2CCN(C/C=C/c3ccccc3)CC2)cc1 (stereo not drawn) | -7.67%
N#CC1(NC(=O)COC(=O)CCN=C2NS(=O)(=O)c3ccccc32)CCCCC1 | -0.14%
CCN(CC)CCCC(C)n1c2nc(=O)[nH]c(=O)c-2nc2cc(Cl)ccc21 (stereo not drawn) | 182% (active)
Cc1ccccc1NC(=S)NC(=O)Cc1ccc(Cl)cc1 | 29.9% (active)
COc1ccccc1S(=O)(=O)c1c(C)cc(C)[nH]c1=O | -1.5%
CCOC1=C2[C@@H](CN(S(=O)(=O)c3ccc(C)cc3)[C@H]2c2ccccc2F)[C@H]2C(=O)N(Cc3ccccc3)C(=O)[C@H]2C1 | -5.09%
Cc1cc(=O)oc2c3c(cc(OCC(=O)NCC(O)c4ccccc4)c12)OC(C)(C)CC3 (stereo not drawn) | 0.12%
NNC(=O)COc1ccc(C2SCCS2)cc1 | -1.63%
O=C(Cn1cnc2ccccc2c1=O)NCC1COc2ccccc2O1 (stereo not drawn) | -0.06%
COc1ccc(CCNC(=O)/C(C#N)=C2\N=C(NC(=O)c3cccs3)c3ccccc32)cc1 | 0.74%
CC(NC(=O)CSc1nc2c(cc1C#N)CN(C)CC2)c1ccccc1 (stereo not drawn) | 18.6% (active)
O=C(N=C1SC2CS(=O)(=O)CC2N1Cc1ccccc1)c1ccccc1 (stereo not drawn) | 0.69%
Nc1ncnc2c1ncn2[C@@H]1O[C@H](CNC(=O)[C@H](N)Cc2cccnc2)[C@@H](O)[C@H]1O | -1.79%

Structure (SMILES) | activation
Cc1ccc(O)c(NC(=S)NC(=O)COc2ccc(Br)cc2)c1 | 33.4% (active)
COc1ccc(CCNc2ncnc3nc[nH]c23)cc1OC | 3.98%
CCC(=O)c1ccc(OCC(=O)OCC(=O)N2CCc3ccccc3C2)cc1 | -1.8%
O=C(OCCN=C1NS(=O)(=O)c2ccccc21)c1cccc([N+](=O)[O-])c1 | -1.9%
Cc1ccc(Cn2c(C)c(C(=O)NCc3ccccc3C(F)(F)F)sc2=O)cc1 | -6.02%
O=C1COc2ccc(C(=O)CSc3ccc(Br)cc3)cc2N1 | 0.13%
O=C(COC(=O)/C=C/c1cn(-c2ccccc2)nc1-c1cccnc1)Nc1ccc(Cl)cc1Cl | -5.6%
O=C(NNC(=S)NCc1ccccc1)c1ccc(OC(F)F)cc1 | -4.38%
COc1cc(OC)c(-n2cc(-c3ccc(Cl)cc3)[nH]c2=O)cc1Cl | 58% (active)
Cn1nccc1NC(=O)CC(CC(=O)O)c1ccccc1 (stereo not drawn) | 0.28%
CCCNC(=O)CCn1nc(-c2ccccc2)c2ccccc2c1=O | -3.19%
Cc1ccc(C(C)C)c(OCc2nnc(SCC(=O)Nc3nccs3)n2C)c1 | -4.42%
COc1cccc(C=CC(=O)C=CC=Cc2ccccc2)c1 | -0.1%
O=C(Nc1ccc2ccccc2c1)/C(=C\c1ccc2c(c1)OCO2)NC(=O)c1ccco1 | -10.2%
CC(Oc1ccccc1)C(=O)Nc1oc(-c2ccco2)c(-c2ccco2)c1C#N (stereo not drawn) | -4.2%
CSCc1cc(N(C)C)nc(SCc2ccc(Cl)cc2Cl)n1 | 1.65%
Nc1cc(=O)n(Cc2ccccc2)c(=O)n1Cc1ccccc1 | -2.41%
COCCNC(=O)C1CCCN(Cc2ccccc2Cl)CC1 (stereo not drawn) | -7.52%
COc1ccc(C(=O)CN2C(=O)NC(C)(c3ccc(C)cc3)C2=O)cc1OC (stereo not drawn) | 16.2% (active)
CCCc1cc(=O)[nH]c(SCC(=O)Nc2ccc(S(=O)(=O)N3CCCC3)cc2)n1 | -4.58%
Nc1c(C(=O)c2cccs2)sc2nsc(SCCN3CCCCC3)c12 | 40.6% (active)
CCCCN1CC(COCc2ccccc2)OCCS1(=O)=O (stereo not drawn) | -4.53%
CN(CCc1ccccc1)C(=O)c1cccc(NC(=O)Cc2cccc(NC(=O)C3CCCN(C(=O)CCc4ccccc4)C3)c2)c1 (stereo not drawn) | -7.79%
COc1cc(OC)cc(C(=O)NCC(=O)OCC(=O)NC(C)CCc2ccccc2)c1 (stereo not drawn) | -5.47%

Structure (SMILES) | activation
CCCNC(=O)C1CC(=O)N(c2ccc(OCc3ccccc3)cc2)C1 (stereo not drawn) | 1.07%
O=C1NCCn2nc3ccccc3c21 | -2.22%
Cc1cccc(NC(=S)NCCc2ccc(Cl)cc2)c1C | -5.48%
O[C@H]1C[C@H](c2ccc(Cl)cc2)N(Cc2cccs2)C[C@@H]1n1cc(C2CC2)nn1 | 1.89%
Cc1nc2ccccc2n1C(=O)N1CCOCC1 | -1.92%
O=C(CCCN=C1NS(=O)(=O)c2ccccc21)OCC(=O)c1ccc(F)c(F)c1 | 27% (active)
Cc1ccc(S(=O)(=O)N(CC(=O)Nc2cccnc2)c2ccc(Br)cc2)cc1 | -0.74%
CCN(CC)c1ccc2oc(=O)c(C)nc2c1 | 49% (active)
C[C@H]1CN([C@@H](C)CO)C(=O)c2cc(C3=CCCCC3)cnc2O[C@@H]1CN(C)C(=O)Cc1ccccc1 | -6.56%
CN1C=CC=C/C1=C1\SC(=S)N(Cc2ccccc2)C1=O | -13.4%
COc1ccc(CCC(=O)OCC(=O)Nc2ccc(C)c(S(=O)(=O)N(C)C)c2)cc1 | -1.39%
Cc1c(C(=O)NCc2ccc(C#N)cc2)sc(=O)n1Cc1ccc(C(=O)N(C)C)cc1 | -5.38%
O=C(/C=C(O)/C=C/c1ccc(O)cc1)/C=C/c1ccc(O)cc1 | 30% (active)
CCN(CC)C(=O)C1=C(C)N(Cc2ccc(OC)cc2)C(=O)C(CC(=O)NCCCCc2ccccc2)C1 (stereo not drawn) | 23.1% (active)
O=C(Cc1ccc(Cl)cc1)NC(=S)Nc1ccccc1O | 52.4% (active)
COc1ccc(Cl)cc1NC(=O)CN(C)C(=O)CCCc1c[nH]c2ccccc12 | -1.46%
Cc1ccc(NC2=C(Cl)C(=O)OC2OC(=O)c2ccccc2C)cc1 (stereo not drawn) | -9.26%
COC(=O)c1ccc(CSc2ccc3nnc(-c4ccccc4)n3n2)o1 | -7.9%
Cc1ccc2oc(=O)ccc2c1 | -4.21%
O=C(CNc1cccc(S(=O)(=O)N2CCCCC2)c1)Nc1ccccc1F | 2.04%
Cc1sc(NC(=O)C2=COCCO2)c(C#N)c1C | -6.11%
COC(=O)c1cc(NS(=O)(=O)c2ccc3c(c2)c(=O)n(C)c(=O)n3C)cc(C(=O)OC)c1 | -0.41%
Cc1cc(C)c(/C=C2\C(=O)Nc3ccccc32)[nH]1 | 26.4% (active)
O=C1C(=O)N(c2ccccc2)c2ccccc21 | 13.1%

Structure (SMILES) | activation
COCCCNC(=O)C1CC(=O)N(c2ccc(C)cc2)C1 (stereo not drawn) | -2.9%
CC(=O)C[C@@H](O)CC(=O)[C@H]1OC(=O)CCCCCCc2ccccc21 | 10.4%
Cc1nc(C(F)(F)F)ccc1C(=O)N1CCC1(C)C(=O)NS(=O)(=O)c1ccccc1Cl (stereo not drawn) | -0.92%
O=C(NCCCN1CCCC1=O)C(=O)NCC1OCCN1S(=O)(=O)c1ccc(Br)cc1 (stereo not drawn) | -4.08%
CC1(c2ccc(Cl)cc2)NC(=O)N(CC(=O)c2ccc3c(c2)OCO3)C1=O (stereo not drawn) | 20.6% (active)
CC(=NNC(=O)c1ccncc1)c1ccc(Cl)c(Cl)c1 | -2.06%
CCCc1ccc(OCC(=O)NNC(=S)NC(=O)c2ccco2)cc1 | 4.47%
CSc1nc2nc(-c3cccc(C(F)(F)F)c3)ccn2n1 | -3%
Cc1cc(SCC(=O)NCCN2C(=O)CSC2=O)nc2ccccc12 | -9.92%
COCCCNc1nc2c(-c3cccc(C)c3)nnn2c2ccc(Cl)cc12 | -3.36%
CC1CC(C)(C)CC2(C1)NC(=O)N(CC(=O)Nc1nccs1)C2=O (stereo not drawn) | -1.16%
CCOc1ccc(Cn2nnc(C(=O)Nc3ccc(OC)cc3OC)c2N)cc1 | 17.4% (active)
CCc1ccc2oc(-c3ccc(N)cc3)nc2c1 | 6.55%
O=C(NC(c1ccc(-c2ccccc2)cc1)c1cnccn1)C1CCN(CCOc2ccc(Cl)cc2Cl)CC1 (stereo not drawn) | -1.39%
COc1cc(OC)cc(C(=O)NC(C(=O)N2CCC2)C(C)C)c1 (stereo not drawn) | -2.4%
Cc1ccc(/C=N/NC(=O)C(NC(=O)c2ccccc2)c2n[nH]c(=O)c3ccccc23)cc1 (stereo not drawn) | -2.92%
CCN1/C(=C\c2ccc3ccccc3[n+]2CC)Sc2cc(C)ccc21 | 26.1% (active)
Nc1c(C(=O)Nc2ccc3c(c2)OCCO3)nnn1Cc1ccccc1 | 1.21%
CCOc1ccc(S(=O)(=O)Nc2ccc(C(=O)NCCCN3CCCC3=O)cc2)cc1 | -1.87%
CCc1ccc(-c2cc3c(=O)n(CC(=O)NCCCN4CCN(Cc5ccccc5)CC4)nc(C)n3n2)cc1 | 0.73%
CC(=O)Nc1ccc(OC(=O)COc2ccc(Br)cc2)cc1 | -5.95%
